Drawing on PubChem BioAssay (Tox21), this text covers Potency for 40 compounds.

Active and inactive are the calls of the source. A call without a number means that no potency is given here. The call rests on the fitted dose curve; in most records, active means well fitted activation curve with a large enough effect in the repeat runs; inconclusive means weak or mixed curves; inactive means flat fitted curve, though single readings scatter. Numbered stars: 1 amine (or outer) side, 2 acyl side, 3 side chain; on linkers, the order of the positions; unused ones are H or OH. Bridge positions count the residues as written; N and C are the ends. Square brackets hold non-standard residues; d marks the D form. Peptide text beside a SMILES is read from it. I, II: the chains in the order shown. Actinocin(9to1) = Cc1c2oc3c(C)ccc(C(=O)[*:1])c3nc-2c(C(=O)[*:2])c(N)c1=O; NMeV = CN[C@H](C(=O)O)C(C)C; Sar = CNCC(=O)O

Sequence of KiSS-1 receptor (Homo sapiens) (Q969F8 whole entry, looked up): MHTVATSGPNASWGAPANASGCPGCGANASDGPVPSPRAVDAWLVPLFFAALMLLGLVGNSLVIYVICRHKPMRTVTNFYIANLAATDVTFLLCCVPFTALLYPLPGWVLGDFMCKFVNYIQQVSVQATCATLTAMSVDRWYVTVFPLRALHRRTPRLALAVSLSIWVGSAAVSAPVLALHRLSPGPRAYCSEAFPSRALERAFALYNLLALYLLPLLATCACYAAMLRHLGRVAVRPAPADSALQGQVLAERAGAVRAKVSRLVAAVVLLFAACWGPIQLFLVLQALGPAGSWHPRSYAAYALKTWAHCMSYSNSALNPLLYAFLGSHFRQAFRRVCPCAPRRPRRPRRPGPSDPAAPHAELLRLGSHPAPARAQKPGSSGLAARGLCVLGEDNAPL

In this assay the target is KiSS-1 receptor (Homo sapiens) (UniProt Q969F8). Briefly: Human kisspeptin (KISS1R) small molecule agonists, calcium flux assay in KISS1R-HEK293 cells (AID 1920064). The following applies: KISS1R-HEK293, calcium flux fluorescence, agonist; series mostly up to 76.8 µM. The text has this:
National Center for Advancing Translational Sciences [NCATS]
Division of Preclinical Innovation [DPI]
U.S. Environmental Protection Agency [EPA]
National Institutes of Environmental Health Sciences [NIEHS]
National Toxicology Program [NTP]
U.S. Food and Drug Administration [FDA]
Kisspeptin and its receptor KISS1R play key roles in mammalian reproduction due to their involvement in the onset of puberty and control of the hypothalamic-pituitary-gonadal axis such as regulates GnRH release from the hypothalamus. The kisspeptin/KISS1R system also plays a direct role in peripheral organs (including the ovary, testis, uterus, and placenta) and is implicated in reproductive diseases such as miscarriage and polycystic ovary syndrome (PCOS). Abnormal KISS1R activity is associated with abnormal puberty, infertility, endometriosis, and hormone-dependent tumors. The KISS1 receptor (KISS1R, also called GPR54), a G-protein-coupled receptor (GPCR), acts (through phospholipase C) to increase intracellular inositol trisphosphate and then release intracellular calcium stores. Cell-based KISS1R-HEK293 assay is using HEK293 cells that have been genetically engineered to express the human KISS1R, which activity can be measured by calcium signaling. A compound/drug can activate (agonist) KISS1R that can be monitored by levels of intracellular calcium.
KISS1R-HEK293 cells developed by Codex Corp contain human KISS1R gene, which was stably integrated into HEK 293 cells. The compound activation can be detected by fluorescence intensity via calcium flux assay. This cell line has been used to screen the Tox21 10K compound library to identify agonists of KISS1R.
KISS1R-Hek293 cells were dispensed at 1500 cells/4uL/well in 1536-well black wall/clear bottom plates using a multidrop dispenser. After the assay plates were incubated at a 37 C/5% CO2 incubator for 18 hours, 4 microL of Calcium Dye Solution was added to each well. The plates were incubated at 37 C for 1 hour. And then 23 nL of compounds dissolved in DMSO, positive controls, or DMSO only was transferred to the assay plate by a pin tool station. The fluorescence intensity in the plates was measured using FDSS 7000EX kinetic plate reader with a filter set of Ex/Em=480/540 for 3 min at 1 sec intervals. Each test compound was measured at 15 concentrations and in triplicates.
(A change in cytosolic calcium serves as a functional read-out for many receptors and channels.)
For the compound `COc1ccc(C(=O)CC(=O)c2ccc(C(C)(C)C)cc2)cc1`, the Potency result is “inactive”.

With `CCCOC(C(=O)OC1CCN(C)CC1)(c1ccccc1)c1ccccc1`, the Potency entry was “inactive”. Turning to `CCC(C)(C)CC`, the Potency result was “inactive”. With `COc1cc(Cl)ccc1Cl` the entry was “inactive”; with `CC(=O)N(CC(O)CO)c1c(I)c(C(=O)NCC(O)CO)c(I)c(C(=O)NCC(O)CO)c1I` (stereo not given), “inactive”; with `C/C(Cl)=C/CCl`, “inactive”. Take `COC(/C=C(\C)CCC=C(C)C)OC`: the Potency entry was “inactive”. With `NS(=O)(=O)c1cc2c(cc1Cl)NC(CC1CCCC1)NS2(=O)=O` (stereo not given) the entry was “inactive”.

Consider `Cc1ccccc1C`, for which the Potency result is “inactive”. Then `COc1ccccc1NC(=O)CC(C)=O`, with “inactive”. Then `CCCCC(CC)COP(=O)(O)OCC(CC)CCCC` (stereo not given), with “inactive”; and `C=CC(=O)NCOCCCC`, with “inactive”; and `O=C(O)[C@@H](O)[C@H](O)[C@H](O)[C@@H](O)C(=O)O`, with “inactive”. Regarding `CC/C=C\CCOC(=O)CC`, the Potency result is “inactive”. With `O=C(O)c1ccccc1S` the entry was “inactive”; with `O=c1cccc[nH]1`, “inactive”; with `Nc1cccc(N)n1`, “inactive”. With `C=CC(C)(CCC=C(C)C)OC(=O)CC` (stereo not given) the entry was “inactive”; with `Cc1c2oc3c(C)ccc(C(=O)N[C@@H]4C(=O)N[C@H](C(C)C)C(=O)N5CCC[C@H]5C(=O)N(C)CC(=O)N(C)[C@@H](C(C)C)C(=O)O[C@@H]4C)c3nc-2c(C(=O)N[C@@H]2C(=O)N[C@H](C(C)C)C(=O)N3CCC[C@H]3C(=O)N(C)CC(=O)N(C)[C@@H](C(C)C)C(=O)O[C@@H]2C)c(N)c1=O` (I: T[dV]P[Sar][NMeV] / II: T[dV]P[Sar][NMeV]; ester I:1-I:C, II:1-II:C; linker I:N-II:N via Actinocin(9to1)), “inactive”. With `S=C(NC1CCCCC1)NC1CCCCC1` the entry was “inactive”. Turning to `CC(C)C(=O)c1ccccc1`, the Potency result was “inactive”. Consider `COC(=O)c1ccccc1C(=O)O`, for which the Potency entry is “inactive”. Then `C=CC(=O)NCOCC(C)C`, with “inactive”; and `Cn1cnc2c(F)c(Nc3ccc(Br)cc3Cl)c(C(=O)NOCCO)cc21`, with “inactive”. With `OCCN1CCN(CCCN2c3ccccc3C=Cc3ccccc32)CC1` the entry was “inactive”; with `CC(COCCO)OCCO` (stereo not given), “inactive”; with `CCC(CO)CO`, “inactive”. With `CCCC(=O)OCC(COC(=O)CCC)OC(=O)CCC` the entry was “inactive”; with `CNCCO`, “inactive”. Turning to `C=CC(=O)CCCCC`, the Potency result is “inactive”.

On to `CC1=C(C=O)C(C)(C)CC=C1`, for which the Potency entry was “inactive”. Then `CC(=O)/C=C/C1C(C)=CCC(C)C1(C)C` (stereo not given), with “inactive”; and `CC1(C)C(C=C(Cl)Cl)C1C(=O)OCc1cccc(Oc2ccccc2)c1` (stereo not given), with “inactive”; and `CS(C)(=O)=O`, with “inactive”. In the case of `Nc1nnnn1-c1ccccc1`, the Potency entry is “inactive”. With `O=C(Oc1ccccc1)c1ccc(O)cc1` the entry was “inactive”. On to `CC(=O)S[C@H](C(=O)N[C@H]1Cc2ccccc2[C@H]2CCC[C@@H](C(=O)O)N2C1=O)C(C)C`, for which the Potency result was “inactive”. Then `N[C@@H](CCC(=O)Nc1ccc([N+](=O)[O-])cc1)C(=O)O`, with “inactive”; and `CC(C)(C)c1nnc(NS(=O)(=O)c2ccc(N)cc2)s1`, with “inactive”; and `C[C@@H]1O[C@@H](OC[C@H]2O[C@@H](Oc3c(-c4ccc(O)c(O)c4)oc4cc(O)cc(O)c4c3=O)[C@H](O)[C@@H](O)[C@@H]2O)[C@H](O)[C@H](O)[C@H]1O`, with “inactive”.
